Results: PubChem BioAssay AID1159580 (chemical genetic matrix, 2015)
“And” between values parts separate entries of the source, which are not always exact repeats. Equal entries are not always repeated. Out of some 5,500 compounds screened, about 2,000 (36%) were called active. Roughly 18% stayed inconclusive and do not appear here. Cut-off read from the data, not from the text of the source: active = normalized growth mostly below about 0.91 (no sharp cut-off); inconclusive = no clear call, values can overlap the other calls; inactive = mostly above about 0.92. The list shows a part of the results.

Experiment: chemical genetic growth profiling, strain panel (AID 1159580);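 note: tested at 20 µM; growth read once vehicle control cultures reached saturation at 30 °C; 1 = growth at the plate median or of vehicle wells; lower values mean less growth of the strain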
Details: S. cerevisiae deletion strains, growth OD

Measured: normalized growth

C[C@]12CCC3c4ccc(O)cc4CCC3C1CC[C@@H]2O (some centres undefined)
inactive: locus YAL013W, strain DEP1, hits give low values 1.01 | locus YAL021C, strain ccr4, hits give low values 0.983 | locus YAL026C, strain drs2, hits give low values 0.943 | locus YAL030W, strain snc1, hits give low values 1.01 | locus YBL061C, strain skt5, hits give low values 0.961 | locus YBR009C, strain hhf1, hits give low values 0.91 | locus YBR023C, strain chs3, hits give low values 0.992 | locus YBR171W, strain sec66, hits give low values 1.01 | locus YBR229C, strain ROT2, hits give low values 1.01 | locus YBR231C, strain swc5, hits give low values 0.946 | locus YBR279W, strain paf1, hits give low values 0.993 | locus YCL011C, strain gbp2, hits give low values 0.988 | locus YCL016C, strain dcc1, hits give low values 0.975 | locus YCL029C, strain bik1, hits give low values 0.996 | locus YCL061C, strain MRC1, hits give low values 0.988 | locus YCL069W, strain vba3, hits give low values 1.01 | locus YCR088W, strain abp1, hits give low values 1.03 | locus YDL005C, strain med2, hits give low values 1.02 | locus YDL035C, strain GPR1, hits give low values 0.912 | locus YDL040C, strain nat1, hits give low values 1.02 | locus YDL074C, strain BRE1, hits give low values 0.882 | locus YDL101C, strain DUN1, hits give low values 1 | locus YDL185W, strain tfp1, hits give low values 0.979 | locus YDL192W, strain arf1, hits give low values 0.958 | locus YDR001C, strain nth1, hits give low values 1.03 | locus YDR069C, strain doa4, hits give low values 1 | locus YDR101C, strain arx1, hits give low values 0.958 | locus YDR150W, strain NUM1, hits give low values 1.03 | locus YDR159W, strain sac3, hits give low values 0.954 | locus YDR162C, strain NBP2, hits give low values 0.987 | locus YDR297W, strain sur2, hits give low values 0.992 | locus YDR318W, strain mcm21, hits give low values 0.996 | locus YDR334W, strain swr1, hits give low values 1.02 | locus YDR335W, strain msn5, hits give low values 0.985 | locus YDR388W, hits give low values 0.997 | locus YDR502C, strain sam2, hits give low values 0.973 | locus YEL003W, strain gim4, hits give low values 0.921 | locus YEL037C, strain rad23, hits give low values 1.02 | locus YEL061C, strain CIN8 (second series), hits give low values 1.01 | locus YEL061C, strain CIN8, hits give low values 1.02 | locus YER015W, strain faa2, hits give low values 0.981 | locus YER016W, strain bim1, hits give low values 0.969 | locus YER110C, hits give low values 0.989 | locus YER111C, strain swi4, hits give low values 1.03 | locus YER155C, strain BEM2 (second series), hits give low values 1.04 | locus YER155C, strain BEM2, hits give low values 1.03 | locus YER167W, strain BCK2, hits give low values 1 | locus YFR010W, strain ubp6, hits give low values 1 | locus YGL078C, strain dbp3, hits give low values 0.934 | locus YGL086W, strain mad1, hits give low values 0.953 | locus YGL167C, strain pmr1, hits give low values 1.01 | locus YGL173C, strain kem1, hits give low values 0.968 | locus YGL227W, strain vid30, hits give low values 1.03 | locus YGL240W, strain doc1, hits give low values 0.96 | locus YGL248W, strain PDE1, hits give low values 0.981 | locus YGR078C, strain PAC10, hits give low values 0.967 | locus YGR135W, strain pre9, hits give low values 0.949 | locus YHR013C, strain ard1, hits give low values 0.996 | locus YHR027C, strain rpn1, hits give low values 1.01 | locus YHR030C, strain SLT2, hits give low values 1.03 and 0.961 | locus YHR079C, strain IRE1 (second series), hits give low values 1.01 | locus YHR079C, strain IRE1, hits give low values 0.954 | locus YHR094C, strain hxt1, hits give low values 1.01 | locus YHR129C, strain ARP1, hits give low values 1 | locus YHR142W, strain chs7, hits give low values 0.891 | locus YHR200W, strain rpn10, hits give low values 1 | locus YIL066C, strain RNR3, hits give low values 0.955 | locus YIL073C, strain SPO22, hits give low values 0.936 | locus YIL125W, strain kgd1, hits give low values 1 | locus YIR030C, strain dcg1, hits give low values 1 | locus YJL092W, strain hpr5, hits give low values 1.03 | locus YJL095W, strain BCK1 (second series), hits give low values 0.997 | locus YJL095W, strain BCK1, hits give low values 0.978 and 0.961 | locus YJL115W, strain asf1, hits give low values 1.02 | locus YJL129C, strain trk1, hits give low values 0.889 | locus YJL134W, strain LCB3, hits give low values 1.02 | locus YJL154C, strain vps35, hits give low values 1.02 | locus YJL166W, strain qcr8, hits give low values 0.971 | locus YJL168C, strain set2, hits give low values 0.997 | locus YJL187C, strain SWE1 (second series), hits give low values 0.966 | locus YJL187C, strain SWE1, hits give low values 1.01 | locus YJR043C, strain POL32, hits give low values 0.938
active: locus YBR021W, strain FUR4, hits give low values 0.783 | locus YDR137W, strain rgp1, hits give low values 0.83 | locus YDR195W, strain ref2 1.27 [resistant] | locus YDR392W, strain spt3, hits give low values 0.639 | locus YGL253W, strain hxk2, hits give low values 0.895 | locus YGR252W, strain gcn5, hits give low values 0.735 | locus YJL164C, strain tpk1, hits give low values 0.916
